From PubChem
In the library only some 10% were active in any assay of this set; here they are far more common.
Luc counter: blocks Kinase-Glo luciferase, a counter-screen artifact. Potency, µM (series often up to 38.3 µM), without a hit: top-dose activity change, negative = inhibition, usual class: inhibitors. Q27757. 200,000 tested, 0.28% active. Kinase-Glo luciferase, ATP luminescence, 8 min; active = well fitted inhibition curve with a large enough effect; inconclusive = small, poorly fitted or top-dose-only effect; also: potency is read from the fitted curve at half-maximal effect; nearly all actives have a fitted effect of over 60% in size
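Luminescence was the read-out, taken after 8-minute incubation at ambient temperature. Luciferase turned over luciferin with 10 uM ATP in imidazole pH 7.2 buffer containing KCl, MgCl2, Tween 20 and BSA.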
HPGD inh: blocks human HPGD enzyme activity | P15428 | purified HPGD, NADH fluorescence kinetic, PGE2 substrate | Potency, µM, for inactives: at the top dose activity change, negative = inhibition, hits mostly inhibitors | 150,000 tested, 4.3% active | AID 894; also: potency is read from the fitted curve at half-maximal effect
Target sequence (P15428 whole entry, looked up): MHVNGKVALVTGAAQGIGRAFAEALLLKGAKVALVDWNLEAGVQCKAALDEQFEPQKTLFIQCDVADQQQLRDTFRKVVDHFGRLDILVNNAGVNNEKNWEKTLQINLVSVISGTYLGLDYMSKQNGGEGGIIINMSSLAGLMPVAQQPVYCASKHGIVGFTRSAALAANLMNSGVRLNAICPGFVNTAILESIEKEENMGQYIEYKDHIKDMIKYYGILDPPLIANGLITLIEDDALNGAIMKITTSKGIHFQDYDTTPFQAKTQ
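20 nM HPGD preincubated 15 min at room temperature with compound in 50 mM Tris-HCl pH 8, 0.01% Tween 20. Started with 1 mM NAD+ and 30 uM prostaglandin E2; NADH fluorescence (360/450 nm) read 5 times over 30-s intervals, last minus first.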
ALDH1A1 block: inhibitors of human aldehyde dehydrogenase 1A1 | P00352 | Purified ALDH1A1, NADH fluorescence, propionaldehyde substrate | Potency, µM (highest dose often 75.3 µM), without a hit: at the highest dose activity, negative = inhibition, usual class: inhibitors | 220,000 tested, 7.3% active;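 also: potency is read from the fitted curve at half-maximal effect; plate controls were no enzyme wells and a reference inhibitor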
Target sequence (P00352 whole entry, looked up): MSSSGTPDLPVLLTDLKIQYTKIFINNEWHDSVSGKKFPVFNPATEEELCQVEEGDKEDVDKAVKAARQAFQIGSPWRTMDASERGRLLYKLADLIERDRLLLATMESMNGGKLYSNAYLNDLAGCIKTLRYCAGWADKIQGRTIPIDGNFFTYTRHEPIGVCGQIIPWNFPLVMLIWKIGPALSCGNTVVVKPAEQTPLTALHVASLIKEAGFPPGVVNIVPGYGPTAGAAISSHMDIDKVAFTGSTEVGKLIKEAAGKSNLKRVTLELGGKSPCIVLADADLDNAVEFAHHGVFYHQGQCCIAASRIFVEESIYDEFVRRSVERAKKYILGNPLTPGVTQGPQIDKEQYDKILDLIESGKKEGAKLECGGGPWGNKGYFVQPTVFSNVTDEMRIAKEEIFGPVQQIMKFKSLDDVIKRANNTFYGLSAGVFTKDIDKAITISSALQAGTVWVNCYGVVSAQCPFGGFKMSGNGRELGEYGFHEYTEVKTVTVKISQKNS
PNC assembly inh: blocks assembly of the perinucleolar compartment; PC3M PTB-GFP, PNC prevalence imaging, 16 h; hits give low values; activity change (PNC), negative = inhibition, % at 10 µM; 140,000 tested, 3.1% active; AID 2417;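 active = readout at or below -70, meaning at least 70% loss of cells showing the perinucleolar compartment, a nuclear body marking cancer cells; inconclusive = readout between -30 and a set limit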;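 also: plate controls were DMSO wells for no effect and camptothecin positive control wells for full effect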
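PC3M cells stably expressing PTB-GFP, 750–1000 cells/well, treated 16 h at 37 °C with compound (23 nl of library stock), in duplicate. After paraformaldehyde fixation and Hoechst stain, imaged at 20x; PNC prevalence scored by image analysis.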
LMNA splice mod: changes lamin A minigene splicing in HeLa cells; HeLa LMNA splicing GFP/RFP minigene ratio, 48 h; Potency, µM (top dose mostly 46.1 µM), for the others: at the highest dose ratio change, negative = inhibition, most hits filed as inhibitors; 200,000 tested, 0.01% active; AID 1487; active = well fitted inhibition curve with a large enough effect in the signal ratio, with a control signal flat, not every such curve was filed as active; inconclusive = small, poorly fitted or top-dose-only effect, or effect the other way, or a change in a side signal; the % refers to the signal ratio; also: potency is read from the fitted curve at half-maximal effect
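S3 HeLa stable clones carrying a lamin A-EGFP splicing minigene plus DsRed2 were seeded at 600 cells/well in Opti-MEM with 2% FBS, pin-dosed and incubated 48 h at 37°C. Acumen cytometry (488 nm) gave the GFP/RFP total-intensity ratio.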
Active calls of the source: *; ? = inconclusive; · = no result shown; [ ] = remark or other dose. Unless noted, calls follow the shape of the dose curve; as a rule, active = well fitted inhibition curve with a large enough effect (not every such curve was filed as active); inconclusive = small, poorly fitted or top-dose-only effect, or another doubt; inactive = no such curve, though single readings can be large or run the other way. Unless noted, % is scaled to controls: 0 for no effect and ±100 for the full control effect.

SMILES	Luc counter	HPGD inh	ALDH1A1 block	PNC assembly inh	LMNA splice mod
CC(C)(C)NC(=O)C(c1ccncc1)N(C(=O)Cn1nnc(-c2ccc(F)cc2)n1)c1ccccc1 (stereo not drawn)	1.6%	·	3.16µM*	·	·
Clc1ccc(-n2nnc(-c3nccs3)n2)cc1Cl	·	·	25.1µM*	·	·
Cc1cnc(C(=O)Nc2ccc(F)cc2)cn1	?	-22.6%	31.6µM*	34.7	0.6%
Cc1cc(C)cc(-n2cnc3cc(C(=O)O)ccc32)c1	-2.7%	15.8µM*	-5.4%	-24.7	3.8%
N#Cc1c(/N=C\c2ccc(O)c([N+](=O)[O-])c2)sc2c1CCCC2	0.6%	·	2.51µM*	·	·
Cc1cnc(C)c(N2CCC(C(=O)NCc3cccs3)CC2)n1	0.0%	-12.5%	20.9%	-126.9*	-1.0%
O=C1C2=C(Nc3cc([N+](=O)[O-])ccc3N2)O[C@@H]1c1ccc([C@H]2OC3=C(Nc4ccc([N+](=O)[O-])cc4N3)C2=O)cc1	-4.9%[7.66 µM]	-8.2%	?	·	·
C[C@@H](C(=O)Nc1nc2ccccc2s1)N1C(=O)C2CC=CCC2C1=O (stereo partly drawn)	-0.2%	·	22.8%	·	·
COc1cc2c(cc1OC)C(c1ccc(-c3ccc(Cl)cc3Cl)o1)=NCC2	-1.6%	-4.2%	1.4%	?	?
Cn1c(=O)cc(SCC(=O)NCCCN2CCOCC2)c2ccccc21	·	·	6.3%	-9.3	12.6%
COC(=O)c1cc2cc(NS(=O)(=O)c3ccc(C)cc3)ccc2s1	1.8%	-15.0%	-0.8%	-100.0*	-9.0%
O=C(Cn1nc(-c2ccc(Cl)cc2)ccc1=O)NCCc1ccccc1	·	·	·	·	5.1%[46 µM]
N#CC1=C2SCN(Cc3ccco3)CN2C(=O)CC1c1ccccc1F (stereo not drawn)	-2.4%	17.8µM*	10µM*	24.1	3.2%
O=C(c1ccco1)N1CCC2(CCCN(c3ccncc3)C2)CC1	-1.5%	-2.3%	3.55µM*	·	·
CCOC(=O)C(C)NC(=O)c1c2c(nc3ccccc13)C(=O)N(C1CCCCC1)C2 (stereo not drawn)	·	·	·	·	-8.5%[46 µM]
Cc1cccc(N2C(S)=C(C#N)C(=O)NC2c2ccco2)c1 (stereo not drawn)	-0.4%	·	-7.1%	·	·
CCCCN1C(=O)c2ccc(C(=O)NCCN3C(=O)S/C(=C\c4cccnc4)C3=O)cc2C1=O	1.8%	-16.4%	1.26µM*	48.3	?
O=C(CCSCc1cccc(Cl)c1)NC1CCCC1	-0.7%	14.1µM*	11.8%	-13.6	-6.3%
COCc1ccc(CN2CCCC(CO)(Cc3cccc(Cl)c3)C2)o1 (stereo not drawn)	-2.7%	·	8.91µM*	·	10.0%[46 µM]
C[C@H]1[C@H]2CC[C@H]3[C@@H]4CC=C5C[C@@H](N(C)C)CC[C@]5(C)[C@H]4CC[C@]23CN1C	-3.6%	-5.2%	6.9%	·	·
CC(=O)N1C2(C=CC1(C)C(=O)NCc1ccc(C)o1)CCCCC2 (stereo not drawn)	-4.3%	-10.0%	22.4µM*	·	·
C=C1C2(C(=O)NCc3ccco3)CCC(C2)C1(C)C (stereo not drawn)	-6.3%	25.1µM*	-6.4%	?	-7.0%
CCC(C)(C)C1CCc2c(sc(N)c2C(N)=O)C1 (stereo not drawn)	-0.1%	-4.9%	?	-2.8	?
O=C(CCS(=O)(=O)c1ccc(Br)s1)NCc1ccccc1	-5.1%	4.4%	0.6%	-2.5	7.1%
O=C(CCSCc1ccccc1Cl)NC1CCCC1	-0.4%	11.2µM*	3.2%	-14.3	-6.3%
SMILES	Luc counter	HPGD inh	ALDH1A1 block	PNC assembly inh	LMNA splice mod
COCCn1c(SCc2c(F)cccc2Cl)nc2c1c(=O)[nH]c(=O)n2C	0.7%	-19.8%	25.1µM*	?	?
COc1ccc(NC(=O)CSC2=Nc3ccccc3C3=NC(Cc4ccccc4)C(=O)N23)cc1 (stereo not drawn)	·	·	·	·	11.4%[46 µM]
Cn1c(=O)c(-c2ccc(Cl)cc2)nc2cnc(N3CCOCC3)nc21	·	·	?	·	-4.5%
NC(=O)C1CCN(C2CC(=O)N(Cc3cccs3)C2=O)CC1 (stereo not drawn)	-1.0%	5.5%	?	-19.2	6.9%
CN(C)c1ccc(C=Nc2ccccc2C(N)=O)cc1	-21.3%	?	?	-9.4	?
NC(=O)c1cc(-c2ccccc2)nc(Oc2ccccc2)n1	-0.7%	-19.9%	-11.4%	-116.6*	10.7%
CC/C=C/C#N	·	-8.4%	9.6%	·	·
COc1nc(Cl)nc(Cl)c1Cl (tested in a mixture with another compound)	-5.5%[7.66 µM]	-3.9%	5.8%[13.5 µM]	·	·
CCOc1ccc(N2C(=O)CSC23CCCCC3)cc1	·	·	?	28.1	3.8%
COc1ccc(N2C(=O)C(=O)/C(=C(/O)c3ccc(C)cc3)C2c2cccnc2)cc1 (stereo not drawn)	-3.0%	-14.8%	7.94µM*	75.5	-10.6%
O=C(CSc1nnc(-c2ccncc2)n1-c1ccccc1)Nc1ccc(Br)cc1	·	·	·	·	1.6%[46 µM]
COc1ccc(/C=N/NC(=O)c2ccc(CSc3nc(C)cc(C)n3)cc2)c(OC)c1OC	2.7%	35.5µM*	?	76.3	?
CC(=O)OCC(=O)NCC(=O)c1c[nH]c2ccccc12	0.6%	15.8µM*	-3.8%	-100.1*	1.5%
CCCCC/C=C\C/C=C\C/C=C\CCCCCCC(=O)NCCc1ccc(O)c(O)c1	0.7%	0.0%	-6.7%	·	·
Cc1cccc(CCNC(=O)C2CCN(c3ncnc4c3nc3n4CCCCC3)CC2)c1	·	·	·	·	7.2%[46 µM]
O=C(Nc1nc(-c2ccncc2)cs1)C1c2ccccc2Oc2ccccc21	2.6%	-3.6%	-5.8%	-13.7	?
COc1ccccc1-c1cncnc1Nc1ccccc1	·	·	2.5%	·	?
O=C(c1cc(-c2ccc(Cl)cc2)on1)N(Cc1cccc(F)c1)Cc1ccco1	·	·	·	·	-3.5%[46 µM]
COc1ccc(Cc2nn3c(-c4cc(OC)c(OC)c(OC)c4)nnc3s2)cc1	0.4%	22.4µM*	11.2µM*	14.5	?
CCOc1ccc(NC(=S)Nc2cc(-c3ccccc3)[nH]n2)cc1	1.8%	-14.8%	12.6µM*	41.1	8.3%
O=C(/C=C/Nc1ccc(F)c(F)c1)c1cccs1	·	·	-0.4%	24.3	-11.0%
Cc1c(C(=O)c2no[n+]([O-])c2C(=O)c2cnn(C)c2C)cnn1C	-0.9%	-16.5%	0.891µM*	-24.3	?
COc1cn(CC(=O)Nc2ccc(C)cc2C)c(CN2CCCCC2)cc1=O	·	·	·	·	-8.8%[46 µM]
Cc1ccc2cccc(NC(=S)NC(=O)c3ccnn3C)c2n1	0.9%	-2.4%	10µM*	-20.8	-8.2%
O=C(c1ccc(C#CC2(O)CCCCC2)cc1)N1CCN(Cc2ccccc2)CC1	-2.8%	-5.1%	-13.2%	-27.9	?
COc1cccc2cc(C(=O)N3CCC(C)CC3)c(=O)oc12	-0.5%	12.6µM*	?	25.8	2.0%
COC(=O)c1ccc(OC)c(CN2C(=O)N(c3ccc(C(C)=O)cc3)S(=O)(=O)c3ccccc32)c1	·	·	·	·	-10.5%[46 µM]
